Source: PubChem BioAssay (NCI)
About 83,000 compounds went through this panel and 20% of them were active in at least one assay; those are over-represented in the sample as a whole.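 In brief: 96-well plates, 48 h treatment, single concentration, percent growth endpoint.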 Calls of active or inactive are those of the source. How the source made its calls: active means growth percent below 10; inactive means the rest.

Columns and labels:
Test in all cases: NCI-60 one-dose screen, 48 h (100 = growth as untreated, 0 = no growth, -100 = all killed)
Conditions in all cases: 10 µM unless noted
SK-MEL-2 melanoma = test system: SK-MEL-2 melanoma
EKVX NSCLC = test system: EKVX NSCLC
SN12C renal = test system: SN12C renal
UO-31 renal = test system: UO-31 renal
TK-10 renal = test system: TK-10 renal
CAKI-1 renal = test system: CAKI-1 renal
A498 renal = test system: A498 renal
CCRF-CEM leukemia = test system: CCRF-CEM leukemia
SR leukemia = test system: SR leukemia
RPMI-8226 leukemia = test system: RPMI-8226 leukemia
OVCAR-8 ovarian = test system: OVCAR-8 ovarian
OVCAR-5 ovarian = test system: OVCAR-5 ovarian
OVCAR-4 ovarian = test system: OVCAR-4 ovarian
SK-OV-3 ovarian = test system: SK-OV-3 ovarian
IGROV1 ovarian = test system: IGROV1 ovarian
OVCAR-3 ovarian = test system: OVCAR-3 ovarian
HS 578T breast = test system: HS 578T breast
NCI/ADR-RES ovarian = test system: NCI/ADR-RES ovarian
ACHN renal = test system: ACHN renal
MOLT-4 leukemia = test system: MOLT-4 leukemia

Measured: growth

COc1cccc(-c2nn(-c3ccccc3)cc2-c2ccnc(NCCNC(=O)Nc3cccc(C(F)(F)F)c3)c2)c1
active: SK-MEL-2 melanoma -25.2% | UO-31 renal -21.9% | SR leukemia -21.2% | HS 578T breast -21.3%
inactive: EKVX NSCLC 45.1% | SN12C renal 28.4% | TK-10 renal 57.7% | CAKI-1 renal 25.7% | A498 renal 39.7% | CCRF-CEM leukemia 28.7% | RPMI-8226 leukemia 32.6% | OVCAR-8 ovarian 19.8% | OVCAR-5 ovarian 58.4% | OVCAR-4 ovarian 46.5% | SK-OV-3 ovarian 44.9% | IGROV1 ovarian 55.4% | OVCAR-3 ovarian 39.2% | NCI/ADR-RES ovarian 27.2%

CC(C)(C)c1ccc(/C=C/C(=O)Nc2ccc(O)cc2)cc1
inactive: SK-MEL-2 melanoma 94.6% | EKVX NSCLC 89.2% | SN12C renal 61.8% | UO-31 renal 31.6% | TK-10 renal 103% | ACHN renal 60.6% | CAKI-1 renal 61.7% | A498 renal 103% | MOLT-4 leukemia 29.4% | RPMI-8226 leukemia 59.8% | OVCAR-8 ovarian 45.7% | OVCAR-5 ovarian 89.8% | OVCAR-4 ovarian 73.8% | SK-OV-3 ovarian 96.8% | IGROV1 ovarian 62.2% | OVCAR-3 ovarian 60.4% | HS 578T breast 80.4% | NCI/ADR-RES ovarian 59.9%

CN(C)CCCn1c(=O)c2ccccc2c2ccccc21
inactive: SK-MEL-2 melanoma 83.7% | EKVX NSCLC 107% | SN12C renal 50.6% | UO-31 renal 53.6% | TK-10 renal 79.3% | CAKI-1 renal 79.8% | A498 renal 104% | CCRF-CEM leukemia 49.9% | MOLT-4 leukemia 51.6% | RPMI-8226 leukemia 59.9% | OVCAR-5 ovarian 73.3% | OVCAR-4 ovarian 86.3% | SK-OV-3 ovarian 92.3% | IGROV1 ovarian 56.2% | OVCAR-3 ovarian 96.5% | HS 578T breast 79.3% | NCI/ADR-RES ovarian 78.3%

CCCCCCCCn1ccc2cc(NC(=O)Cn3cc(CN4CCCC4)nn3)ccc21
inactive: SK-MEL-2 melanoma 68.6% | EKVX NSCLC 88.8% | SN12C renal 44.4% | TK-10 renal 89.9% | ACHN renal 89.4% | A498 renal 87.2% | MOLT-4 leukemia 32.8% | SR leukemia 19.2% | OVCAR-4 ovarian 76.2% | SK-OV-3 ovarian 87.2% | IGROV1 ovarian 76% | OVCAR-3 ovarian 51.9% | HS 578T breast 76.8% | NCI/ADR-RES ovarian 92.7%
active: UO-31 renal 6.9% | CAKI-1 renal 8.76% | RPMI-8226 leukemia -66%

COc1ccc(C(=O)/C=C/c2c(C(F)(F)F)nc3sccn23)cc1OC
active: CAKI-1 renal 2.75% | MOLT-4 leukemia -16.6% | SK-OV-3 ovarian 9.87% | OVCAR-3 ovarian -33.9% | HS 578T breast -5.99% | NCI/ADR-RES ovarian 4.94%
inactive: SK-MEL-2 melanoma 80.4% | EKVX NSCLC 37.1% | SN12C renal 29% | UO-31 renal 61.1% | TK-10 renal 58.1% | ACHN renal 26.5% | A498 renal 94.7% | OVCAR-8 ovarian 18.6% | OVCAR-5 ovarian 44.6% | OVCAR-4 ovarian 25.5% | IGROV1 ovarian 81.9%

O=C(/C=C/c1ccc(Cl)nc1)c1ccc(Cl)cc1Cl
inactive: SK-MEL-2 melanoma 106% | EKVX NSCLC 97.5% | SN12C renal 106% | UO-31 renal 89.3% | TK-10 renal 100% | CAKI-1 renal 71.2% | A498 renal 88.8% | MOLT-4 leukemia 15.9% | OVCAR-8 ovarian 95.6% | OVCAR-4 ovarian 87.3% | SK-OV-3 ovarian 106% | IGROV1 ovarian 96.9% | OVCAR-3 ovarian 78.5% | HS 578T breast 110% | NCI/ADR-RES ovarian 102%
active: CCRF-CEM leukemia 7%

CC(=O)OC1CCC2(C)C(=CC3C4CCC(=O)C4(C)CCC32)C1 (stereo unspecified)
inactive: SK-MEL-2 melanoma 93% | EKVX NSCLC 109% | SN12C renal 96.4% | UO-31 renal 96.2% | TK-10 renal 108% | ACHN renal 101% | CAKI-1 renal 101% | A498 renal 154% | MOLT-4 leukemia 103% | RPMI-8226 leukemia 89.3% | OVCAR-8 ovarian 97.3% | OVCAR-5 ovarian 100% | OVCAR-4 ovarian 103% | SK-OV-3 ovarian 105% | IGROV1 ovarian 105% | OVCAR-3 ovarian 109% | HS 578T breast 119% | NCI/ADR-RES ovarian 104%

COc1cc(/C=C/C(=O)c2cccc(-n3cc(-c4ccccc4)[nH]c3=O)c2)ccc1O
inactive: SK-MEL-2 melanoma 56.5% | EKVX NSCLC 70.7% | SN12C renal 27.9% | UO-31 renal 36.4% | TK-10 renal 81.6% | ACHN renal 34.4% | CAKI-1 renal 45.8% | A498 renal 116% | SR leukemia 15.3% | OVCAR-5 ovarian 61.3% | SK-OV-3 ovarian 92.2% | HS 578T breast 71.3% | NCI/ADR-RES ovarian 23.2%
active: MOLT-4 leukemia 6.81% | RPMI-8226 leukemia -9.6% | IGROV1 ovarian 2.96% | OVCAR-3 ovarian 6.11%

COC(=O)c1c2c(c[n+]([O-])c1C)C(=O)C=CC2=O
active: MOLT-4 leukemia -17.4% | OVCAR-4 ovarian -13.2% | IGROV1 ovarian 2.42% | OVCAR-3 ovarian -66.3%
inactive: SK-MEL-2 melanoma 58.5% | EKVX NSCLC 101% | SN12C renal 59.7% | UO-31 renal 46.5% | TK-10 renal 101% | ACHN renal 14.2% | CAKI-1 renal 62.1% | A498 renal 106% | RPMI-8226 leukemia 57.6% | OVCAR-8 ovarian 35.3% | OVCAR-5 ovarian 118% | SK-OV-3 ovarian 97% | HS 578T breast 86.3% | NCI/ADR-RES ovarian 97.1%

COCCN(C(=O)c1ccc(F)cc1F)c1c(N)n(Cc2ccccc2)c(=O)[nH]c1=O
inactive: SK-MEL-2 melanoma 98.7% | EKVX NSCLC 109% | SN12C renal 108% | UO-31 renal 83.4% | TK-10 renal 119% | CAKI-1 renal 106% | A498 renal 100% | CCRF-CEM leukemia 94.5% | MOLT-4 leukemia 98.1% | RPMI-8226 leukemia 112% | OVCAR-8 ovarian 112% | OVCAR-5 ovarian 92.2% | OVCAR-4 ovarian 98.9% | SK-OV-3 ovarian 111% | OVCAR-3 ovarian 115% | HS 578T breast 107% | NCI/ADR-RES ovarian 110%
active: IGROV1 ovarian 2.97%

COc1ccc2oc3c(C)c4c(c(C)c3c2c1)C(=O)N(Cc1ccccc1)C4=O
inactive: SK-MEL-2 melanoma 105% | EKVX NSCLC 92.9% | SN12C renal 89.8% | UO-31 renal 80.7% | TK-10 renal 120% | ACHN renal 88.3% | CAKI-1 renal 81.1% | A498 renal 109% | MOLT-4 leukemia 106% | RPMI-8226 leukemia 100% | OVCAR-5 ovarian 99.9% | OVCAR-4 ovarian 90.7% | SK-OV-3 ovarian 103% | IGROV1 ovarian 94.6% | OVCAR-3 ovarian 89.3% | HS 578T breast 85.5% | NCI/ADR-RES ovarian 95.3%
